Screening data deposited in PubChem by National Center for Advancing Translational Sciences (NCATS).
HCV inhibitor: qHTS Assay for Inhibitors of Hepatitis C Virus (HCV); Huh7.5.1 HCVcc-Cre infection, luciferase reporter, 44 h; Potency, µM (series often up to 41.8 µM), inactives show at the highest dose activity change, negative = inhibition, most hits filed as inhibitors; 340,000 compounds, 3.4% hits; AID 651820, 2012; also: % is scaled to controls: 0 for no effect and ±100 for the full control effect
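Reporter virus HCVcc-Cre (~0.5 moi) infects cells exposed to compound; seeding density 1,000 cells/well with 4 h settling beforehand. Luminescence, 15 sec read, taken 44 h post-infection following a 15 min RT substrate incubation.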
VACV Venus inh: qHTS for Stage-Specific Inhibitors of Vaccinia Orthopoxvirus: Venus Reporter Primary qHTS. 330,000 compounds, 0.46% hits. Potency, µM (top dose mostly 36.5 µM), for inactives: at the highest dose activity change, negative = inhibition, usual class: inhibitors. Vaccinia virus Venus reporter expression, fluorescence; calls by dose curve; tested in A549 cells; also: % is scaled to controls: 0 for no effect and ±100 for the full control effect; nearly all actives have a fitted effect of over 30% in size
NS1 function inh: qHTS Assay for Inhibitors of Influenza NS1 Protein Function; 270,000 compounds, 0.4% hits; AID 2326, 2010; Potency, µM (titrated, usually from 46.1 µM), for the others: at the top dose activity, positive = more growth; calls by dose curve; also: actives are rising curves; nearly all actives have a fitted effect of over 50% in size
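Compounds were scored for reversing the slow growth caused by influenza A NS1 in S. cerevisiae, measured by optical density at 600 nm. Assay medium contained 2% galactose at pH 6.0; NS1-free yeast of the same strain were the positive control.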
Pf growth 96h: Primary qHTS for delayed death inhibitors of the malarial parasite plastid, 96 hour incubation | P. falciparum luciferase reporter growth, 96 h | 320,000 compounds, 6.9% hits | Potency, µM (top dose mostly 28.7 µM), for inactives: at the top dose activity change, negative = inhibition, most hits filed as inhibitors; also: % is scaled to controls: 0 for no effect and ±100 for the full control effect
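Two parasite generations (96 h, 37 C, 5% CO2) of compound exposure in infected erythrocytes (0.05% parasitemia, 2% hematocrit). Luciferase-reporter P. falciparum; decreased luminescence indicates inhibited growth, aimed at apicoplast-acting delayed death.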
Vaccinia mCherry: qHTS for Stage-Specific Inhibitors of Vaccinia Orthopoxvirus: mCherry Reporter Primary qHTS; Vaccinia virus mCherry reporter infection, fluorescence; Potency, µM (highest dose often 36.5 µM), without a hit: at the top dose activity change, negative = inhibition, hits mostly inhibitors; 310,000 compounds, 0.63% hits; AID 720579, 2013; calls by dose curve; tested in A549 cells; also: % is scaled to controls: 0 for no effect and ±100 for the full control effect; nearly all actives have a fitted effect of over 35% in size
Pf growth 48h: Primary qHTS for delayed death inhibitors of the malarial parasite plastid, 48 hour incubation. 310,000 compounds, 5.9% hits. P. falciparum luciferase growth in erythrocytes, 48 h. AID 504832, 2011. Potency, µM (doses to about 28.7 µM), without a hit: at the top dose activity change, negative = inhibition, usual class: inhibitors; also: % is scaled to controls: 0 for no effect and ±100 for the full control effect
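Cell-based growth assay: transgenic P. falciparum expressing firefly luciferase, cultured in red cells within RPMI 1640 containing 0.5% w/v Albumax, 24 mM bicarbonate and gentamycin. A drop in luciferase activity indicates inhibition.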
* hit, by the source's call; ! = repeats disagree; [ ] = dose if it differs, or a comment. Hits are enriched below; roughly 11% of the tested compounds scored in any of these assays. Unless noted, calls follow the shape of the dose curve; as a rule, active = well fitted inhibition curve with a large enough effect; inconclusive = small, poorly fitted or top-dose-only effect, or another doubt; inactive = no such curve, though single readings can be large or run the other way. Potency is read from the fitted curve at half-maximal effect.

`CN(C)C(=O)c1ccc(-c2nc(NCc3cccnc3)c3ccccc3n2)cc1` gave VACV Venus inh -19% and Vaccinia mCherry -19%.
For O=C(c1ccc(OC2CCN(C/C=C/c3ccccc3)CC2)cc1)N1CCCC1 the results were HCV inhibitor -1%, VACV Venus inh -26%, NS1 function inh -4%, Pf growth 96h 10µM*, Vaccinia mCherry -26% and Pf growth 48h 2.9µM*.
For COc1ccc(C2OC(=O)CC2C(=O)NCc2ccc(C)cc2)cc1OC (stereo not given) the results were HCV inhibitor 13%, Pf growth 96h 9.3µM* and Pf growth 48h -23%.
Screening Cc1ccc(C)c(Nc2nnc(-c3ccc(C)c(S(=O)(=O)NCC4CCCO4)c3)c3ccccc23)c1 (stereo not given) returned VACV Venus inh -14% and Vaccinia mCherry -12%.
COc1ccc(-c2nnc(SCC(=O)Nc3ncc(C(F)(F)F)cc3Cl)n2CC(C)C)cc1 was read as HCV inhibitor -8%, VACV Venus inh -11%, NS1 function inh -11%, Pf growth 96h 29%, Vaccinia mCherry -8% and Pf growth 48h -1%.
`O=C1CC(C(=O)NC2CCCCC2)C(c2ccccc2)O1` (stereo not given) gave HCV inhibitor 2%, VACV Venus inh -14%, NS1 function inh -7%, Pf growth 96h 29% and Pf growth 48h -12%.
Screening Cc1ccc(-n2nc3c(N4CCC(C(=O)N5CCCCCC5)CC4)nnc(C)c3c2C)cc1 returned HCV inhibitor -26%, NS1 function inh 5%, Pf growth 96h 12µM* and Pf growth 48h inconclusive.
For CN(C)c1ccc(/C=C/C(=O)c2ccccc2)cc1[N+](=O)[O-] the results were HCV inhibitor 53%, VACV Venus inh -6%, NS1 function inh -12%, Pf growth 96h 9.3µM*, Vaccinia mCherry 1% and Pf growth 48h 106%.
For CCOC(=O)C1(CCOc2ccccc2)CCN(Cc2ccc(C)s2)CC1 the results were HCV inhibitor inconclusive, VACV Venus inh -7%, NS1 function inh -6%, Pf growth 96h 10µM*, Vaccinia mCherry -7% and Pf growth 48h 13µM*.
Screening O=C(NC1=C(Nc2ccc(Cl)cc2)C(=O)c2ccccc2C1=O)c1ccccc1 returned HCV inhibitor inconclusive, VACV Venus inh inconclusive, NS1 function inh -13%, Pf growth 96h 0.1µM*, Vaccinia mCherry 28µM* and Pf growth 48h 0.13µM*.
COc1cccc2cc(C(C)N(CCCN3CCOCC3)C(=S)Nc3ccc(C)cc3)oc12 (stereo not given) was read as HCV inhibitor -17%, VACV Venus inh 5%, Pf growth 96h inconclusive, Vaccinia mCherry -28% and Pf growth 48h inconclusive.
O=C(NCC(c1ccco1)N1CCCC1)c1cccc(S(=O)(=O)Nc2ccc(Br)cc2)c1 (stereo not given) was read as HCV inhibitor -17%, VACV Venus inh -12%, NS1 function inh 7%, Pf growth 96h inconclusive, Vaccinia mCherry inactive and Pf growth 48h inconclusive.
Cc1ccc(NCC(=O)N=Nc2c(O)[nH]c3ccc([N+](=O)[O-])cc23)cc1 was read as HCV inhibitor -10%, VACV Venus inh -1%, NS1 function inh 4%, Pf growth 96h inconclusive, Vaccinia mCherry inactive and Pf growth 48h -57%.
For CCCNC(=O)c1csc(Nc2cccc3ccccc23)n1 the results were HCV inhibitor 5%, NS1 function inh -167%, Pf growth 96h 6.6µM* and Pf growth 48h 9.3µM*.
For CC(=O)c1ccc(S(=O)(=O)NCCc2csc(-c3cccnc3)n2)cc1 the results were HCV inhibitor -2%, VACV Venus inh 5%, NS1 function inh 0%, Pf growth 96h inconclusive, Vaccinia mCherry -12% and Pf growth 48h inconclusive.
CN(CP(=O)(O)CCc1ccccc1)S(C)(=O)=O was read as HCV inhibitor 16%, VACV Venus inh -8%, NS1 function inh -21%, Pf growth 96h inconclusive and Pf growth 48h 14%.
O=C(N/N=C(\Cc1ncc[nH]1)c1ccccc1)c1cccnc1 was read as HCV inhibitor inconclusive, VACV Venus inh inconclusive, Pf growth 96h inconclusive, Vaccinia mCherry 11µM* and Pf growth 48h 9.3µM*.
For COC(=O)C1=C(C)N=C2SC(C#N)=C(N)N2C1c1ccc(OCc2ccccc2)cc1 (stereo not given) the results were HCV inhibitor inconclusive, VACV Venus inh -29%, NS1 function inh 9% and Pf growth 96h 12µM*.
`COc1ccccc1N(C)S(=O)(=O)c1ccc(C(=O)N(C)Cc2cccc(OC)c2OC)cc1` gave VACV Venus inh -17% and Vaccinia mCherry -12%.
`CN(c1ccc(C(=O)NCC2CCCO2)cc1)S(=O)(=O)c1ccccc1` (stereo not given) gave HCV inhibitor 5%, VACV Venus inh -21%, NS1 function inh 15% and Pf growth 48h 12%.
For CCOC(=O)C1CCN(C2=C(NS(=O)(=O)c3ccc(Br)cc3)C(=O)c3ccccc3C2=O)CC1 the results were HCV inhibitor 12%, NS1 function inh 25%, Pf growth 96h inconclusive and Pf growth 48h inconclusive.
For COc1cc(OC)cc(C(=O)N2CCC(n3c(C)nc4cc(F)ccc43)CC2)c1 the results were HCV inhibitor -10%, NS1 function inh -17% and Pf growth 96h 13µM*.
For CN(C)C(CNC(=O)c1cccc(S(=O)(=O)N2CC3(C)CC2CC(C)(C)C3)c1)c1ccco1 (stereo not given) the results were HCV inhibitor -2%, NS1 function inh 3%, Pf growth 96h 17%[5.75 µM] and Pf growth 48h inconclusive.
`CC1=NOC(=O)/C1=C/c1ccc(N(C)C)cc1` gave HCV inhibitor 3%, NS1 function inh -59%, Pf growth 96h 41% and Pf growth 48h 0%.
Screening COc1ccc(Nc2cc(C)nc3ccc(OC)cc23)cc1 returned HCV inhibitor inconclusive, VACV Venus inh inconclusive, NS1 function inh 8%, Pf growth 96h -7%, Vaccinia mCherry inconclusive and Pf growth 48h inconclusive.
`CC1CN(S(=O)(=O)c2ccc(C(=O)Nc3nc(-c4cc5ccccc5o4)cs3)cc2)CC(C)O1` (stereo not given) gave HCV inhibitor inconclusive, VACV Venus inh -10%, NS1 function inh 8%, Pf growth 96h 0%, Vaccinia mCherry inconclusive and Pf growth 48h 0%.
For CC(=O)COc1ccc2c3c(c(=O)oc2c1C)CCCCC3 the results were HCV inhibitor 11µM*, VACV Venus inh inconclusive, NS1 function inh -2%, Pf growth 96h inconclusive, Vaccinia mCherry -3% and Pf growth 48h 109%.
